Inconclusive results are not listed. Calls of active or inactive are those of the source. Unless noted, the call rests on the fitted dose curve; in most records, active means well fitted curve in the direction sought with a large enough effect; inconclusive means small, poorly fitted or top-dose-only effect, or another doubt; inactive means no such curve, though single readings can be large or run the other way.
Columns and labels:
[1] = molecular target: Catechol O-methyltransferase (Homo sapiens) (UniProt P21964); test: Confirmatory Screen for Target Class Profiling of Small Molecule Inhibitors of Methyltransferases (AID 1745852; calls by dose curve; further: potency means the concentration at half of the fitted maximal effect; on activity change, negative = inhibition: on the % scale 0 is the no-effect control and ±100 the full control effect); details: MTase-Glo luminescence, SAH detection, recombinant enzyme; measured here: COMT max response; stronger effect = lower value
[2] = molecular target: Guanidinoacetate N-methyltransferase (Homo sapiens) (UniProt Q14353); test: as above; details: MTase-Glo luminescence, SAH detection, recombinant enzyme; activity change, negative = inhibition: at 57.3 µM (top of the series)
[3] = molecular target: Nicotinamide N-methyltransferase (Homo sapiens) (UniProt P40261); test: as above; details: MTase-Glo luminescence, SAH detection, recombinant enzyme; measured here: NNMT max response; stronger effect = lower value
[4] = molecular target: Phenylethanolamine N-methyltransferase (Homo sapiens) (UniProt P11086); test: as above; details: MTase-Glo luminescence, SAH detection, recombinant enzyme; measured here: PNMT max response; stronger effect = lower value
[5] = molecular target: Metallo-beta-lactamase type 2 (Klebsiella pneumoniae) (UniProt C7C422); test: qHTS to identify inhibitors of the New Delhi Metallo-beta-lactamase (NDM): assay validation screen against the NCATS LOPAC Collection (AID 1794843); details: NDM-1 enzyme, nitrocefin hydrolysis, absorbance 485 nm; series mostly up to 38.4 µM;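 further: nitrocefin turnover by NDM-1 measured as 485 nm absorbance at plateau; on the % scale 0 is the no-effect control and ±100 the full control effect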
Method in brief: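 NDM-1 at 2 nM final in 50 mM HEPES pH 7.0, 1 uM ZnSO4, 0.01% Tween20, preincubated with LOPAC compounds pinned in DMSO; 50 uM nitrocefin (stock) added. Hydrolysis read as absorbance at 485 nm in the plateau phase.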

Chain of Metallo-beta-lactamase type 2 (Klebsiella pneumoniae) (C7C422 whole entry, looked up): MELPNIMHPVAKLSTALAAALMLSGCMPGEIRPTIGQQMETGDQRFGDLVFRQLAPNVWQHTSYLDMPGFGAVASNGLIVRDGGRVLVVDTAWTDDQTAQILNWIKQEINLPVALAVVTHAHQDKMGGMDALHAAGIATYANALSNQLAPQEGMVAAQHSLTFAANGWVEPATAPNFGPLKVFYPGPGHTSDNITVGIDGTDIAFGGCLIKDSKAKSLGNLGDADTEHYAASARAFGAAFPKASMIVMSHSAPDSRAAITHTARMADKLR
Chain of Nicotinamide N-methyltransferase (Homo sapiens) (P40261 whole entry, looked up): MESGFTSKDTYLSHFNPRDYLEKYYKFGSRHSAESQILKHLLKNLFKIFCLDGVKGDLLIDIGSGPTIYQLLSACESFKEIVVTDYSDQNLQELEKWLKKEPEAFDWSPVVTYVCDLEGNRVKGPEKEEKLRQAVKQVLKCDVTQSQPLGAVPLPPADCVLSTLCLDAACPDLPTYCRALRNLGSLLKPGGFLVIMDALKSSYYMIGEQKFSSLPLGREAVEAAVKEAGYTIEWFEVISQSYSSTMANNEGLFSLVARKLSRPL
Chain of Catechol O-methyltransferase (Homo sapiens) (P21964 whole entry, looked up): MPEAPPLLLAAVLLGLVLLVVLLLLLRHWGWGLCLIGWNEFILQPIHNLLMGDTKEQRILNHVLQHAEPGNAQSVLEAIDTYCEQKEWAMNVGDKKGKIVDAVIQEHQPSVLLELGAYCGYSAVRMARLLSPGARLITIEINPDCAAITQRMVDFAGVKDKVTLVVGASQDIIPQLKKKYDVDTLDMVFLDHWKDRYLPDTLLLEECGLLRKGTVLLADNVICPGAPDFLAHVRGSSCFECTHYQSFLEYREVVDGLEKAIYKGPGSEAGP
Chain of Phenylethanolamine N-methyltransferase (Homo sapiens) (P11086 whole entry, looked up): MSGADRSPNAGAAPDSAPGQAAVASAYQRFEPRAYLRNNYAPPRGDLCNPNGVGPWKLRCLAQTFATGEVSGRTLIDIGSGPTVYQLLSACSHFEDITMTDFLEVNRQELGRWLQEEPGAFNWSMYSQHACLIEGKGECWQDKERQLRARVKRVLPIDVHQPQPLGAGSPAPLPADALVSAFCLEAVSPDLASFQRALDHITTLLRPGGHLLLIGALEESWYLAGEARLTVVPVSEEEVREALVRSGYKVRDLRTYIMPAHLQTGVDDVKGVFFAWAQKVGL

Structure (SMILES) | activity [1] | activity change, negative = inhibition [2] | activity [3] | activity [4] | Potency [5] | Potency [2]
Clc1nccc2c1ccc1ccccc12 | 4.56% | 3.35% | -11.8% | -6.62% | inactive | 
C/C(=C\c1ccc(C(=O)O)cc1)c1ccc2c(c1)C(C)(C)CCC2(C)C |  |  |  |  | inactive | 
Brc1c(Br)c(Br)c2[nH]cnc2c1Br | -26.1% |  | -40.5% | -39.7% | inactive | 27.3 µM (active)
